PAFAH1B2 inh: PAFAH1B2 enzyme inhibitors, primary screen, biochemical, fluorescence polarization, human; recombinant PAFAH1B2, FP-rhodamine activity probe; inhibition, % at 3.39 µM; actives 1.2% (n = 340,000);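 active means inhibition above the mean of all tested compounds plus 3 SD, cut at about 24% in these data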
Pemphigus Ab inh: inhibitors of pemphigus antibody binding to DSG3, primary screen, biochemical, bead-based, flow cytometry, scFv-GFP; actives 0.48% (n = 310,000); binding (percent of control), % at 10 µM; DSG3-coupled beads, scFv-anti-DSG3-GFP binding; active compounds read low; AID 588358, 2011; Desmoglein-3 (Homo sapiens), P32926;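 active means binding more than 3 SD below its plate's average and above zero; inconclusive means below that plate limit but binding exactly zero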;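 further: hits lower antibody fragment binding to DSG3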
PAFAH2 FP inh: PAFAH2 enzyme inhibitors, primary screen, biochemical, fluorescence polarization, human. Platelet-activating factor acetylhydrolase 2, cytoplasmic (Homo sapiens), Q99487. recombinant PAFAH2, FP-rhodamine activity probe. inhibition, % at 3.39 µM. actives 0.99% (n = 340,000). AID 492956, 2010;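 active means inhibition above the mean over all tested compounds plus 3 SD, cut at about 30% in these data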;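 further: inhibitors block probe labeling of enzyme so polarization drops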
PfM18AAP inh: PfM18AAP inhibitors, malaria aminopeptidase, primary screen, biochemical, QFRET, recombinant enzyme; H-Glu-NHMec fluorogenic cleavage; inhibition, % at 7.35 µM; actives 1.2% (n = 290,000); AID 1822, 2009;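 active means inhibition above the campaign mean inhibition over all tested compounds plus 3 SD, cut at about 28% in these data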
pPAFAH inh: pPAFAH enzyme inhibitors, primary screen, biochemical, fluorescence polarization, human | Platelet-activating factor acetylhydrolase (Homo sapiens), Q13093 | recombinant pPAFAH, FP-rhodamine probe fluorescence polarization | inhibition, % at 3.39 µM | actives 1.5% (n = 330,000) | AID 463082, 2010;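 active means inhibition above the mean inhibition across the screen plus 3 SD, cut at about 25% in these data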;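 further: inhibitors block binding of the rhodamine activity-based probe so polarization drops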
Target sequence (Q13093 whole entry, looked up): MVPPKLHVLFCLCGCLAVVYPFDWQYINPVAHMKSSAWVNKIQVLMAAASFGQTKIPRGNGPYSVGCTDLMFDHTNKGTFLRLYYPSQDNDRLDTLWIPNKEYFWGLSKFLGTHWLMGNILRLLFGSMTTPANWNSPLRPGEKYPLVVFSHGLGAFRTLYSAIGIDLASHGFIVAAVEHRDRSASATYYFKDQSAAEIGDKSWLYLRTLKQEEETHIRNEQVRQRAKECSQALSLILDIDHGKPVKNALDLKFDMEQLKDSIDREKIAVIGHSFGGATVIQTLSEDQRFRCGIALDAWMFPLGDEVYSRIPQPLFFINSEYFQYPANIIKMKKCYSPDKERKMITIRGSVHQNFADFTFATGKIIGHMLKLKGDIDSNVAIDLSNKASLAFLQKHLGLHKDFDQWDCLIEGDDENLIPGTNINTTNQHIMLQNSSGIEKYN
PAFAH1B3 FP inh: PAFAH1B3 enzyme inhibitors, primary screen, biochemical, fluorescence polarization, human. recombinant PAFAH1B3, FP-rhodamine probe. inhibition, % at 3.39 µM. actives 0.28% (n = 340,000). AID 492972, 2010;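 active means inhibition above the screen-wide average of all tested compounds plus 3 SD, cut at about 25% in these data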
Hits are given with their value; n = inactive; u = inconclusive; x = not tested or not shown. Only some compounds are listed: those with a hit (about 3.8% of all), similar ones and a draw of the others.

SMILES | PAFAH1B2 inh | Pemphigus Ab inh | PAFAH2 FP inh | PfM18AAP inh | pPAFAH inh | PAFAH1B3 FP inh
CCn1c(=O)c(=O)n(CC)c2cc(S(=O)(=O)Nc3ccc(C)cc3)ccc21 | n | n | n | n | 25.5 | n
O=C(NNC(=O)c1ccccc1O)c1ccc(-c2ccc([N+](=O)[O-])cc2)o1 | n | n | 39 | x | 32 | n
O=C(OCC(=O)C12CC3CC(CC(C3)C1)C2)c1ccccn1 | 24.7 | n | n | n | n | n
O=C(O)COc1ccccc1/C=N/NC(=O)CSc1nnc(SCc2cccc3ccccc23)s1 | n | n | n | n | n | n
CN(CC(=O)Nc1ccc(F)c(F)c1F)C(=O)CCN1C(=O)C2CC=CCC2C1=O (stereo unspecified) | x | n | x | x | x | x
O=C(Nc1cccc(CNCCc2c[nH]c3ccccc23)c1)c1ccccc1Cl | n | n | n | n | n | n
COC(=O)C1=C(C)Nc2ccc(C)cc2S1 | n | n | n | n | n | n
Cc1ccc(-c2ccc(/C=N/N3C(=O)C4C5C=CC(CC5)C4C3=O)o2)c([N+](=O)[O-])c1 (stereo unspecified) | n | n | n | n | 25 | n
Cc1onc(-c2ccccc2)c1C(=O)Nc1sc2c(c1C#N)CCC2 | n | n | n | n | 27 | n
CC(C)(C)NS(=O)(=O)c1ccc(NC(=O)c2cc(-c3ccccc3)nc3ccccc23)cc1 | n | 65 | n | n | n | n
c1ccc(COc2ncnc3c2ncn3CCCNC2CCN(Cc3ccccc3)CC2)cc1 | x | n | x | x | x | x
Cc1ncc(N=Nc2ccccc2Cl)c(-c2ccccc2)n1 | n | n | n | n | n | n
Cc1nnc(SCC(=O)N(Cc2ccccc2)C(C)(C)C)[nH]c1=O | 25 | n | n | n | n | n
Cc1[nH]c2ccccc2c1/C=N/NC(=O)c1cc(-c2ccccc2)n[nH]1 | x | n | x | n | 25 | x
O=C(COC(=O)c1cc(S(=O)(=O)N2CCCC2)ccc1O)Nc1ccccc1Br | n | x | 49 | x | n | n
CCC1(c2ccccc2)NC(=O)N(CC(=O)NNC(=O)COc2ccc(Cl)cc2C)C1=O (stereo unspecified) | n | n | n | x | n | n
Oc1ccc(C=NC2CCCCC2)cc1 | n | n | n | n | n | n
C[C@@H]1CN([C@H](C)CO)C(=O)CCCn2cc(nn2)CO[C@H]1CN(C)C(=O)Nc1cccc(F)c1 | x | n | x | x | x | x
O=C(N/N=C/c1sc(=O)[nH]c1-[n+]1ccccc1)c1ccccc1[O-] | n | n | n | n | n | n
CC1(C)Cc2c(sc3[nH]c(=S)n(Cc4ccco4)c(=O)c23)CO1 | n | n | n | n | n | n
Cc1cc(C(C)(C)C)cc(S(=O)(=O)Nc2ccc(O)c(C(=O)O)c2)c1C | 47 | n | n | n | n | n
CCNC(=S)NNC(=O)c1ccccn1 | n | n | n | n | n | n
COc1ccc(Br)cc1CN(C)C(=O)c1ccccc1SCC(=O)N1CCCC1 | n | n | n | x | x | n
CCOc1ccccc1NCc1cc(=O)oc2cc(C)c(O)cc12 | n | 86 | n | n | x | n
Oc1ccc(-c2nccc(-c3ccccn3)n2)cc1 | n | n | n | n | n | n
SMILES | PAFAH1B2 inh | Pemphigus Ab inh | PAFAH2 FP inh | PfM18AAP inh | pPAFAH inh | PAFAH1B3 FP inh
O=C(Cn1cnc2scc(-c3cccc([N+](=O)[O-])c3)c2c1=O)NCc1ccco1 | n | n | n | n | 26 | n
O=C(OCc1cn(-c2ccc(Cl)c(Cl)c2)nn1)c1ccccc1 | n | n | 78.5 | n | n | n
C=CCC[C@H](Cc1ccc(F)cc1)C(=O)OC[C@H](Cc1c[nH]c2ccccc12)NC(=O)[C@@H](CC=C)CC(=O)NCCO | n | n | n | x | 27 | n
[O-][n+]1cccc2c(Br)cc(Br)c(O)c21 | n | n | n | n | 34 | n
c1ccc(COc2ncnc3c2ncn3CCCNCCN2CCOCC2)cc1 | n | n | n | x | x | n
O=C1Nc2cccnc2Sc2ccccc21 | n | n | n | n | n | n

High-throughput results as filed in PubChem.
